Test results as given in PubChem BioAssay AID1159580 (chemical genetic matrix, 2015).
Several values for one entry are separate records, joined by “and”; a condition that tells them apart may be missing. Identical values can stand only once. About 2,000 (36%) of roughly 5,500 compounds were called active. Another 18% or so got no clear call; they are omitted. Rule as the data show it: active = normalized growth mostly below about 0.91 (no sharp cut-off); inconclusive = no clear call, values can overlap the other calls; inactive = mostly above about 0.92. Some of the results follow.

Assay: chemical genetic growth profiling, strain panel (AID 1159580);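 also: tested at 20 µM; growth read once vehicle control cultures reached saturation at 30 °C; 1 = growth at the plate median or of vehicle wells; lower values mean less growth of the strain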
Conditions: S. cerevisiae deletion strains, growth OD

Measured: normalized growth

CCCCOC(=O)c1ccc(N)cc1
0.637 (active) and 0.942 (inactive): locus YHR030C, strain SLT2, stronger effect = lower value
inactive: locus YAL013W, strain DEP1, stronger effect = lower value 0.974 | locus YAL021C, strain ccr4, stronger effect = lower value 0.909 | locus YBR021W, strain FUR4, stronger effect = lower value 0.948 | locus YBR229C, strain ROT2, stronger effect = lower value 0.993 | locus YCL029C, strain bik1, stronger effect = lower value 0.948 | locus YDL005C, strain med2, stronger effect = lower value 0.949 | locus YDL035C, strain GPR1, stronger effect = lower value 0.951 | locus YDL074C, strain BRE1, stronger effect = lower value 0.869 | locus YDL101C, strain DUN1, stronger effect = lower value 0.975 | locus YDL134C, strain PPH21, stronger effect = lower value 0.969 | locus YDL185W, strain tfp1, stronger effect = lower value 0.959 | locus YDR069C, strain doa4, stronger effect = lower value 0.916 | locus YDR150W, strain NUM1, stronger effect = lower value 0.988 | locus YDR195W, strain ref2 1.14 | locus YDR334W, strain swr1, stronger effect = lower value 0.914 | locus YEL037C, strain rad23, stronger effect = lower value 0.928 | locus YEL061C, strain CIN8, stronger effect = lower value 0.974 | locus YER110C, stronger effect = lower value 0.922 | locus YER155C, strain BEM2, stronger effect = lower value 0.969 | locus YER167W, strain BCK2, stronger effect = lower value 0.906 | locus YFR010W, strain ubp6, stronger effect = lower value 0.924 | locus YGL078C, strain dbp3, stronger effect = lower value 0.96 | locus YGL167C, strain pmr1, stronger effect = lower value 0.927 | locus YGL248W, strain PDE1, stronger effect = lower value 0.996 | locus YGR078C, strain PAC10, stronger effect = lower value 0.89 | locus YHR013C, strain ard1, stronger effect = lower value 0.856 | locus YHR079C, strain IRE1 (second series), stronger effect = lower value 0.935 | locus YHR079C, strain IRE1, stronger effect = lower value 0.993 | locus YHR094C, strain hxt1, stronger effect = lower value 0.961 | locus YHR129C, strain ARP1, stronger effect = lower value 0.984 | locus YHR200W, strain rpn10, stronger effect = lower value 0.933 | locus YIL066C, strain RNR3, stronger effect = lower value 0.925 | locus YIL073C, strain SPO22, stronger effect = lower value 0.85 | locus YIL125W, strain kgd1, stronger effect = lower value 0.967 | locus YIR030C, strain dcg1, stronger effect = lower value 0.946 | locus YJL115W, strain asf1, stronger effect = lower value 0.907 | locus YJL134W, strain LCB3, stronger effect = lower value 0.985 | locus YJL168C, strain set2, stronger effect = lower value 0.953 | locus YJL187C, strain SWE1 (second series), stronger effect = lower value 0.93 | locus YJR043C, strain POL32, stronger effect = lower value 0.871 | locus YJR066W, strain TOR1, stronger effect = lower value 0.949
0.511 (active) and 0.971 (inactive): locus YJL095W, strain BCK1, stronger effect = lower value
active: locus YAL026C, strain drs2, stronger effect = lower value 0.603 | locus YAL030W, strain snc1, stronger effect = lower value 0.908 | locus YBL061C, strain skt5, stronger effect = lower value 0.71 | locus YBR009C, strain hhf1, stronger effect = lower value 0.849 | locus YBR023C, strain chs3, stronger effect = lower value 0.729 | locus YBR171W, strain sec66, stronger effect = lower value 0.884 | locus YBR231C, strain swc5, stronger effect = lower value 0.821 | locus YBR279W, strain paf1, stronger effect = lower value 0.897 | locus YCL011C, strain gbp2, stronger effect = lower value 0.891 | locus YCL016C, strain dcc1, stronger effect = lower value 0.86 | locus YCL069W, strain vba3, stronger effect = lower value 0.886 | locus YCR088W, strain abp1, stronger effect = lower value 0.862 | locus YDL040C, strain nat1, stronger effect = lower value 0.932 | locus YDL192W, strain arf1, stronger effect = lower value 0.886 | locus YDR001C, strain nth1, stronger effect = lower value 0.904 | locus YDR101C, strain arx1, stronger effect = lower value 0.898 | locus YDR137W, strain rgp1, stronger effect = lower value 0.453 | locus YDR159W, strain sac3, stronger effect = lower value 0.751 | locus YDR162C, strain NBP2, stronger effect = lower value 0.801 | locus YDR297W, strain sur2, stronger effect = lower value 0.92 | locus YDR318W, strain mcm21, stronger effect = lower value 0.897 | locus YDR335W, strain msn5, stronger effect = lower value 0.858 | locus YDR388W, stronger effect = lower value 0.911 | locus YDR392W, strain spt3, stronger effect = lower value 0.484 | locus YDR502C, strain sam2, stronger effect = lower value 0.911 | locus YEL003W, strain gim4, stronger effect = lower value 0.888 | locus YEL061C, strain CIN8 (second series), stronger effect = lower value 0.895 | locus YER015W, strain faa2, stronger effect = lower value 0.864 | locus YER016W, strain bim1, stronger effect = lower value 0.877 | locus YER111C, strain swi4, stronger effect = lower value 0.896 | locus YER155C, strain BEM2 (second series), stronger effect = lower value 0.203 | locus YGL086W, strain mad1, stronger effect = lower value 0.927 | locus YGL173C, strain kem1, stronger effect = lower value 0.876 | locus YGL227W, strain vid30, stronger effect = lower value 0.893 | locus YGL240W, strain doc1, stronger effect = lower value 0.666 | locus YGL253W, strain hxk2, stronger effect = lower value 0.869 | locus YGR135W, strain pre9, stronger effect = lower value 0.865 | locus YGR229C, strain SMI1, stronger effect = lower value 0.608 | locus YGR252W, strain gcn5, stronger effect = lower value 0.743 | locus YHR027C, strain rpn1, stronger effect = lower value 0.908 | locus YHR142W, strain chs7, stronger effect = lower value 0.495 | locus YJL092W, strain hpr5, stronger effect = lower value 0.872 | locus YJL095W, strain BCK1 (second series), stronger effect = lower value 0.278 | locus YJL129C, strain trk1, stronger effect = lower value 0.769 | locus YJL154C, strain vps35, stronger effect = lower value 0.906 | locus YJL164C, strain tpk1, stronger effect = lower value 0.871 | locus YJL166W, strain qcr8, stronger effect = lower value 0.825 | locus YJL187C, strain SWE1, stronger effect = lower value 0.919
